The source of these data is PubChem BioAssay (NCATS).

Inconclusive results are not listed. Calls of active or inactive are those of the source. Unless noted, the call rests on the fitted dose curve; in most records, active means well fitted inhibition curve with a large enough effect; inconclusive means small, poorly fitted or top-dose-only effect; inactive means flat fitted curve, though single readings scatter.

Test [1] in a line: qHTS for identification of novel therapeutic agents for treatment of microphthalmiaassociated transcription factor (MiT) renal cell carcinoma (RCC) (AID 1963991; calls by dose curve; further: potency means the concentration at half of the fitted maximal effect). To be noted: CellTiter-Glo, 48 h; for z-score: stronger effect = lower value. The procedure, abridged:
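Curves over 11 concentrations were fitted to CellTiter-Glo luminescence, scaled between empty wells (0%) and DMSO (100%) viability. Cells were UOK109, UOK124 and UOK145 TFE3-fusion RCC lines at 500/well, exposed 48 hours at 37 C.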

The nature of test [2]: qHTS drug screen for cell cycle checkpoint inhibitors in PARPi-resistant BRCA-mutant ovarian cancer cell lines. (AID 1963452; calls by dose curve). The settings on record: PEO1/OlaR viability, CellTiter-Glo luminescence, 96 h, stronger effect = lower value. An outline of the steps: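 PEO1, PEO4 and PEO1/OlaR ovarian cancer cells, 600 per well, exposed 96 h at 37C to a dilution series. Viability read by CellTiter-Glo luminescence, normalized to DMSO and empty wells; activity summarized as Z-AUC.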

The nature of test [3]: qHTS profiling for inhibitors of Plasmodium falciparum proliferation (AID 504749). Further: potency means the concentration at half of the fitted maximal effect.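 On activity, negative = inhibition: 0% = DMSO vehicle and full inhibition = artemisinin control.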 On all read-outs here: nearly all actives have a fitted effect of over 60% in size. To be noted: P. falciparum in erythrocytes, SYBR Green DNA, 72 h; for activity, negative = inhibition: at 28.7 µM (top of the series). An outline of the steps: (§1)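 Infected RBCs, 0.3% parasitemia/2.5% Hct final; cpd 72 h, 37 C, 5% CO2; lysis buffer with saponin/triton/SYBR Green I, o/n RT dark; FI 485/535; norm. to artemisinin (0.29 uM) and DMSO.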

The test system of another test is 3D7. The test is described as above. To be noted: P. falciparum in erythrocytes, SYBR Green DNA, 72 h; series mostly up to 28.7 µM. An outline of the steps:
as §1

Another test concerns 7G8. Described as above. To be noted: P. falciparum in erythrocytes, SYBR Green DNA, 72 h; series mostly up to 28.7 µM. The procedure, abridged:
as §1

A further test has as its system AS120. The description is as above. To be noted: P. falciparum in erythrocytes, SYBR Green DNA, 72 h; series mostly up to 28.7 µM. An outline of the steps: as §1
Another test has as its system ATS189. The description is as above. To be noted: P. falciparum in erythrocytes, SYBR Green DNA, 72 h; series mostly up to 28.7 µM. The procedure, abridged:
as §1

A further test deals with ATS95. Described as above. The settings on record: P. falciparum in erythrocytes, SYBR Green DNA, 72 h; series mostly up to 28.7 µM. An outline of the steps: as §1
Another test deals with CP185. The description is as above. The settings on record: P. falciparum in erythrocytes, SYBR Green DNA, 72 h; series mostly up to 28.7 µM. An outline of the steps: as §1
The next test relates to AA1029. The description is as above. The settings on record: P. falciparum in erythrocytes, SYBR Green DNA, 72 h; series mostly up to 28.7 µM. An outline of the steps:
as §1

The next test has as its system C2A. The description is as above. To be noted: P. falciparum in erythrocytes, SYBR Green DNA, 72 h; series mostly up to 28.7 µM. An outline of the steps: as §1
In the next test the test system is CP191. The description is as above. To be noted: P. falciparum in erythrocytes, SYBR Green DNA, 72 h; series mostly up to 28.7 µM. An outline of the steps: as §1
The next test has as its system CP192. Described as above. To be noted: P. falciparum in erythrocytes, SYBR Green DNA, 72 h; series mostly up to 28.7 µM. An outline of the steps:
as §1

The mark [4] stands for this setting: TFE3-RCC UOK109 viability, measured here: UOK109 Z-AUC.
The mark [5] stands for this setting: TFE3-RCC viability, measured here: UOK124 Z-AUC.
Setting [6] is: TFE3-RCC viability, measured here: UOK145 Z-AUC.
[7] abbreviates: measured here: PEO1 parental Z-AUC.

Regarding `COc1ccc(-c2ccc3c(N4CCOC[C@H]4C)nc(N4CCOC[C@H]4C)nc3n2)cc1CO`, the Potency in [1] (TFE3-RCC UOK109 viability, active = Z-AUC below -0.8 in all three lines) was 0.0935 µM (active). In addition, the figures for the z-score in test [1] (setting [4]), in [1] (setting [5]) and in test [1] (setting [6]) were -1.8, -2.87 and -2.13, respectively.

With `O=C(O)COCCN1CCN(C(c2ccccc2)c2ccc(Cl)cc2)CC1` (configuration not stated), the z-score in [1] (setting [4]) stood at 0.871; in [1] (setting [5]) it was 0.439; in [1] (setting [6]) it was 0.674.

Consider `C[C@]12CC[C@H](O)CC1=CC[C@@H]1[C@H]2CC[C@]2(C)C(c3cccnc3)=CC[C@H]12`, for which the z-score in [1] (setting [4]) turned out to be 0.87; in [1] (setting [5]), 0.84; in [1] (setting [6]) it was 0.924.

With `CCCc1nc2c(C)cc(-c3nc4ccccc4n3C)cc2n1Cc1ccc(-c2ccccc2C(=O)O)cc1`, the Z-AUC was 0.748 (inactive) in test [2], 1.08 in [2] (setting [7]) and 0.729 in [2] (measured here: PEO4 Z-AUC). The activity, negative = inhibition in [3] (parasite line A) was -11.3% (inactive). The Potency in [3] (parasite line B) was 1.78 µM (active); in the test with 3D7, 8.91 µM (active); in the test on 7G8, 0.316 µM (active); in the test with AS120, 1.41 µM (active); with ATS189 it was 0.794 µM (active); in the test with ATS95, 3.98 µM (active). The Potency entry with CP185 is “inactive”.

`OC(CN1CCC(Cc2ccc(F)cc2)CC1)c1ccc(Cl)cc1` (configuration not stated): the results for the z-score in test [1] (setting [4]), in test [1] (setting [5]) and in test [1] (setting [6]) were 0.0108, 0.291 and 0.245, respectively. The activity, negative = inhibition in [3] (parasite line A) is -26.6% (inactive). In addition, the Potency in test [3] (parasite line B) was 0.891 µM (active); with 3D7, 5.01 µM (active); with 7G8 it was 0.316 µM (active); in the test with AA1029, 1.41 µM (active); in the test on AS120, 1.26 µM (active); in the test with ATS189, 1.41 µM (active). Moreover, in the test on ATS95, the Potency is 1.58 µM (active). Moreover, the Potency result in the test on C2A and with CP191 was “inactive” in each case.

As to `O=C(C=Cc1ccc(/C=C/C(=O)Nc2ccc(C3=NCCN3)cc2)cc1)Nc1ccc(C2=NCCN2)cc1`, the z-score in test [1] (setting [4]) came out at 0.251; in [1] (setting [5]), 0.767; in [1] (setting [6]), 0.309.

For the molecule `COc1ccc2nc(S(=O)Cc3ncc(C)c(OC)c3C)[nH]c2c1` (configuration not stated), the Z-AUC is 1.57 (inactive) in test [2], 0.925 in test [2] (setting [7]) and 1.02 in test [2] (measured here: PEO4 Z-AUC). Also, the activity, negative = inhibition was -18.6% (inactive) in test [3] (parasite line A) and -6.81% (inactive) in [3] (parasite line B). The Potency result in the test on 3D7, in the test on AA1029, in the test with AS120, with ATS189, in the test with ATS95 and in the test on C2A was “inactive” in each case. For the same molecule, the Potency entry in the test on CP185 and in the test with CP192 was “inactive” in each case. In addition, the Potency with 7G8 was 10 µM (active).

As for `Cc1ccccc1C(C(=O)NC1CCCC1)N(C(=O)Cn1cnc2ccccc21)c1cccc(F)c1` (configuration not stated), the results for the z-score in test [1] (setting [4]), in [1] (setting [5]) and in [1] (setting [6]) were 0.51, 0.839 and 0.533, respectively.

On to `Cc1cc2c(C(C)C)c(O)c(O)c(C=O)c2c(O)c1-c1c(C)cc2c(C(C)C)c(O)c(O)c(C=O)c2c1O`, for which the results for the Z-AUC in [2], in [2] (setting [7]) and in test [2] (measured here: PEO4 Z-AUC) were 1.05 (inactive), 0.604 and 0.413, respectively. In addition, the Potency with 7G8 and with AS120 was 8.91 µM (active) in each case.

Consider `Cn1cnc([N+](=O)[O-])c1Sc1ncnc2nc[nH]c12`, for which the Z-AUC in test [2] was -0.621 (inactive); in test [2] (setting [7]), -1.27; in [2] (measured here: PEO4 Z-AUC), -1.41. The Potency entry with 3D7, in the test with AA1029, with AS120, in the test on ATS95 and in the test with CP192 was “inactive” in each case.

In the case of `CCOC(=O)C1=C[C@@]2(CC)CCCN3CCc4c(n1c1ccccc41)[C@H]32`, the Potency in the test with CP192 is 13.5 µM (active).

With `CCOc1cc(C=C2C(=O)N(c3ccccc3)N=C2C)cc(Cl)c1OCC(=O)OC`, the z-score in test [1] (setting [4]) was determined as 0.66; in test [1] (setting [5]), 0.208; in test [1] (setting [6]) it was 0.267.

`Cc1[nH]c(=O)c(C#N)cc1-c1ccc2nccn2c1`: the Z-AUC is -0.546 (inactive) in [2], -0.575 in test [2] (setting [7]) and -0.131 in test [2] (measured here: PEO4 Z-AUC). Also, the activity, negative = inhibition in test [3] (parasite line A) was 5.44% (inactive); in test [3] (parasite line B) it was 15.3% (inactive). Moreover, the Potency result in the test with 3D7, with 7G8, in the test with AA1029, in the test on AS120, with ATS189 and in the test on ATS95 was “inactive” throughout. The Potency entry in the test on C2A, with CP185, in the test on CP191 and with CP192 was “inactive” throughout.

For the molecule `CC(C)NCC(O)COc1ccc(COCCOC(C)C)cc1` (configuration not stated), the figures for the activity, negative = inhibition in test [3] (parasite line A) and in [3] (parasite line B) were 1.04% (inactive) and 5.04% (inactive), respectively. Moreover, the Potency result in the test with 3D7, with 7G8, in the test with AA1029, in the test with AS120, in the test with ATS189 and in the test on ATS95 was “inactive” in each case. Moreover, the Potency entry in the test with C2A, in the test on CP185, in the test with CP191 and in the test with CP192 was “inactive” each time.

As for `CCOc1ccc(Cc2cc([C@@H]3O[C@H](CO)[C@@H](O)[C@H](O)[C@@H]3O)ccc2Cl)cc1`, the values for the z-score in test [1] (setting [4]), in test [1] (setting [5]) and in test [1] (setting [6]) were 0.362, 0.747 and 0.623, respectively.

As for `Clc1ccc(Nc2nnc(Cc3ccncc3)c3ccccc23)cc1`, the Z-AUC in test [2] was 0.341 (inactive); in test [2] (setting [7]), 0.338; in [2] (measured here: PEO4 Z-AUC), 0.325. Also, the activity, negative = inhibition was -16.8% (inactive) in test [3] (parasite line A) and -13.7% (inactive) in test [3] (parasite line B). Besides, the Potency result with 3D7, in the test with ATS189, in the test on ATS95, with C2A, with CP185 and with CP192 was “inactive” each time. Besides, the Potency in the test on 7G8 is 10 µM (active).

`Clc1cccc(Cl)c1NC1=NCCN1`: the values for the z-score in test [1] (setting [4]), in test [1] (setting [5]) and in test [1] (setting [6]) were 0.351, 0.654 and -0.377, respectively. Further, the activity, negative = inhibition in test [3] (parasite line A) is -1.81% (inactive); in [3] (parasite line B), 0.0653% (inactive). The Potency result in the test on 3D7, in the test on AA1029, with AS120, with ATS189, in the test on ATS95 and in the test on C2A was “inactive” in each case. Besides, the Potency result with CP185, with CP191 and in the test with CP192 was “inactive” throughout.
